Laboratory results taken from the supplement of paper PMC10849652.
Of roughly 7,900 targets only a part is listed; those with a hit were picked by preference. About 0.6% of all pairs of compound and target were hits.

How the values were obtained:
Assay in all cases: log2 fold change, soluble protein after heating vs DMSO (PISA); higher = thermal stabilisation; K562 cells, 10 uM, 30 min; active = over 0.2 and 3.5 SD of the protein, either way, in both replicates (recomputed)
[1] = compound: C1=CC=C(C=C1)[C@H](COC2=CC3=C(C=C2)NC(=O)N3)NC(=O)C4=CC=CN(C4=O)CC5=CC(=C(C=C5)F)F
Summary of the method: (§1)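 For each measurement, 10 μM compound was applied for 30 min to K562 cells at 2×10^6 cells/mL. Aliquots were heated for 3 min across 48°C-58°C, pooled, and extracted in PBS with 0.5% NP-40 at 4°C; the supernatant after 21,000xg for 90 min was soluble protein. This was quantified by TMTpro 16plex LC-MS/MS with channel sums equalised, and thermal stability was reported relative to control samples from duplicates, on a log2 fold-change scale.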

[2] = compound: CC1=C(SC2=C1C(=N[C@H](C3=NN=C(N32)C)CC(=O)N)C4=CC=C(C=C4)Cl)C
Summary of the method: as §1

[3] = compound: CC1=C2C(=CC=C1)N=C(N(C2=O)C3=CC=CC=C3C)CN4C=NC5=C(N=CN=C54)N
Summary of the method: as §1

[4] = compound: Cc1sc2c(c1C)C(c1ccc(Cl)cc1)=N[C@@H](CC(=O)OC(C)(C)C)c1nnc(C)n1-2
Summary of the method: as §1

[5] = compound: c1ccc([C@@H]2C[C@H]2NC2CCNCC2)cc1
Summary of the method: as §1

Measured: log2 fold change

DNM2 (UniProt P50570)
Chain of UniProt P50570 (P50570 whole entry, looked up): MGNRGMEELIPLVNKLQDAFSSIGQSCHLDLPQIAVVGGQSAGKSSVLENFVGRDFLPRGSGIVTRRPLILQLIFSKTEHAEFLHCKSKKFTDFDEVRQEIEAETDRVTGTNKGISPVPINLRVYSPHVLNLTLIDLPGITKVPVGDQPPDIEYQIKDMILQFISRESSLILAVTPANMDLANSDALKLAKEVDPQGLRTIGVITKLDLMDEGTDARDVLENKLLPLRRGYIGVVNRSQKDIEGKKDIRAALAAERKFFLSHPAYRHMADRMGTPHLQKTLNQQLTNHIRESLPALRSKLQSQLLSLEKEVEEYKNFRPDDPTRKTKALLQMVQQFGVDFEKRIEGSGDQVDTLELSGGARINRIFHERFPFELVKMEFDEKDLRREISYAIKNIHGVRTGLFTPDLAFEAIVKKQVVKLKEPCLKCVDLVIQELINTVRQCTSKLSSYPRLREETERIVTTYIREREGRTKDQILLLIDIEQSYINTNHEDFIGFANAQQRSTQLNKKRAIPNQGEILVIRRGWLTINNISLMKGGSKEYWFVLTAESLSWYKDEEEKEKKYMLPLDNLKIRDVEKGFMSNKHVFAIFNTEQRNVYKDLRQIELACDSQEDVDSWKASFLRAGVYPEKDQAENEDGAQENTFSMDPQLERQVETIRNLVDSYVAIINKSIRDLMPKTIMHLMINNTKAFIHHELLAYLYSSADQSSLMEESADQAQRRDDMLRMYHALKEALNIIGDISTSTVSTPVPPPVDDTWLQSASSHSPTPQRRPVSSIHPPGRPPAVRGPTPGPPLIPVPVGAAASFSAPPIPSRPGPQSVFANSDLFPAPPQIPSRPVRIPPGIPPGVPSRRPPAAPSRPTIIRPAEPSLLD
inactive: [1] -0.023 | [2] 0.044 | [3] 0.078 | [4] -0.027 | [5] -0.036

DFFB (UniProt O76075)
Chain of UniProt O76075 (O76075 whole entry, looked up): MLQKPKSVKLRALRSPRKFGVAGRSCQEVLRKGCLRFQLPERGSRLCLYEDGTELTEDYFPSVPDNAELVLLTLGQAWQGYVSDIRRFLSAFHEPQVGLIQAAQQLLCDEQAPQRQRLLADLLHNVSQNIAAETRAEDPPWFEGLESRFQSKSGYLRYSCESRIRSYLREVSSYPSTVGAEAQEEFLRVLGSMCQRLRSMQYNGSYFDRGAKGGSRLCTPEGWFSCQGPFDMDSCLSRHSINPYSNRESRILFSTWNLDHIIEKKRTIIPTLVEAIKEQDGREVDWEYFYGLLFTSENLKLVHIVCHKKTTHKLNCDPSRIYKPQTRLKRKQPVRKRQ
inactive: [1] -0.027 | [2] 0.099 | [3] 0.048 | [4] 0.202 | [5] 0.049

DHRS3 (UniProt O75911)
Chain of UniProt O75911 (O75911 whole entry, looked up): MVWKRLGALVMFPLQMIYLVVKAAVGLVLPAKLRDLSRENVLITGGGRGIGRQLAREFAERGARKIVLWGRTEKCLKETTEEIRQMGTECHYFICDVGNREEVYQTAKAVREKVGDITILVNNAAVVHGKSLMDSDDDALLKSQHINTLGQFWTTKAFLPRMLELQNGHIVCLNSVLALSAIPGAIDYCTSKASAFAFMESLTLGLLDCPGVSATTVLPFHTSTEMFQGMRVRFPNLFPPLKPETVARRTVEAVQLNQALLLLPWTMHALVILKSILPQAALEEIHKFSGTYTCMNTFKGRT
inactive: [1] 0.007 | [2] 0.068 | [3] 0.057 | [4] 0.017 | [5] -0.024

FAM118A (UniProt Q9NWS6)
inactive: [1] -0.079 | [2] 0.05 | [3] -0.102 | [4] -0.021 | [5] 0.003

DTWD2 (UniProt Q8NBA8)
inactive: [1] -0.011 | [2] 0.125 | [3] 0.064 | [4] 0.043 | [5] -0.036

DNAH11 (UniProt Q96DT5)
inactive: [1] 0.047 | [2] -0.387 | [3] 0.089 | [4] -0.021 | [5] 0.092

EXOC6 (UniProt Q8TAG9)
inactive: [1] -0.088 | [2] -0.006 | [3] 0.072 | [4] 0.031 | [5] -0.069

ECH1 (UniProt Q13011)
Chain of UniProt Q13011 (Q13011 whole entry, looked up): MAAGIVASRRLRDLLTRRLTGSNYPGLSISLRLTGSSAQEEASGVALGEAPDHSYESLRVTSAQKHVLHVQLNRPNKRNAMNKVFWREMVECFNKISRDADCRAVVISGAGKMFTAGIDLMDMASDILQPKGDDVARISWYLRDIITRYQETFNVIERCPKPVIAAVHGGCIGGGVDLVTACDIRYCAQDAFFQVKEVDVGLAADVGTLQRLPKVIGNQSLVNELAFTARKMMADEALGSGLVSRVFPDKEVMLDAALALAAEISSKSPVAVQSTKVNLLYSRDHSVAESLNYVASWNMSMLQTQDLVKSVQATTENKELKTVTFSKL
inactive: [1] -0.072 | [2] 0.161 | [3] 0.086 | [4] -0.114 | [5] -0.046

DDX46 (UniProt Q7L014)
inactive: [1] -0.059 | [2] 0.09 | [3] 0.184 | [4] -0.064 | [5] 0

DTWD1 (UniProt Q8N5C7)
inactive: [1] -0.051 | [2] -0.011 | [3] 0.152 | [4] -0.056 | [5] 0.07

CUEDC2 (UniProt Q9H467)
inactive: [1] 0.036 | [2] 0.047 | [3] 0.038 | [4] 0.01 | [5] -0.022

ELOC (UniProt Q15369)
Chain of UniProt Q15369 (Q15369 whole entry, looked up): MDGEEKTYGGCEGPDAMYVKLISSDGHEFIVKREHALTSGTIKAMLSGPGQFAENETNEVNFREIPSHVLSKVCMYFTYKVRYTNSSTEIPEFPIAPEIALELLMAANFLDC
inactive: [1] 0.024 | [2] 0.151 | [3] 0.132 | [4] -0.066 | [5] -0.07

F5 (UniProt P12259)
inactive: [1] -0.025 | [2] -0.091 | [3] 0.003 | [4] 0.077 | [5] 0.014

FADS3 (UniProt Q9Y5Q0)
inactive: [1] 0.027 | [2] 0.023 | [3] 0.026 | [4] 0.025 | [5] -0.007

EGR1 (UniProt P18146)
inactive: [1] 0.034 | [2] 0.241 | [3] -0.097 | [4] 0.705 | [5] 0.07

DHPS (UniProt P49366)
Chain of UniProt P49366 (P49366 whole entry, looked up): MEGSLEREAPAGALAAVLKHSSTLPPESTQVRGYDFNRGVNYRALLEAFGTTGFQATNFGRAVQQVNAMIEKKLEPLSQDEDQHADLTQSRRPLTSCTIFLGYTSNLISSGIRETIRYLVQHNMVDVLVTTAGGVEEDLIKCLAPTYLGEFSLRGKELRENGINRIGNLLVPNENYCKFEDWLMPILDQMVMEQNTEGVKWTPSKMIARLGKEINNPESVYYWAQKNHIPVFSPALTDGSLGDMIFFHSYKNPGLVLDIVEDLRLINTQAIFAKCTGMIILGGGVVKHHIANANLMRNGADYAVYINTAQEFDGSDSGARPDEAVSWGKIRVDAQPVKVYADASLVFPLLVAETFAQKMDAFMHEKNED
inactive: [1] -0.014 | [2] 0.013 | [3] -0.014 | [4] 0.013 | [5] 0.081

DCAF13 (UniProt Q9NV06)
Chain of UniProt Q9NV06 (Q9NV06 whole entry, looked up): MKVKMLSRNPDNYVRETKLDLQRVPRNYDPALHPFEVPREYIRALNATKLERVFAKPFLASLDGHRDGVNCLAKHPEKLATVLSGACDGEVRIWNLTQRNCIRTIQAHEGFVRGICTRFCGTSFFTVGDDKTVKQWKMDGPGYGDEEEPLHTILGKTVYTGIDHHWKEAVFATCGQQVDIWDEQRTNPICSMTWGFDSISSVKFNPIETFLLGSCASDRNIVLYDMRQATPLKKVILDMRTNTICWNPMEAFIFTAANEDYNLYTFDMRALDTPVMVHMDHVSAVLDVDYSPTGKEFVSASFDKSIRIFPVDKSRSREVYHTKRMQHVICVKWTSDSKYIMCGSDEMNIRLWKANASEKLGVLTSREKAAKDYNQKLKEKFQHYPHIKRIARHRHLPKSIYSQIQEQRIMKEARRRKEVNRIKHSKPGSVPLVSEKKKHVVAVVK
inactive: [1] 0.105 | [2] -0.221 | [3] -0.152 | [4] 0.128 | [5] 0

DUS2 (UniProt Q9NX74)
inactive: [1] 0.024 | [2] 0.055 | [3] 0.109 | [4] -0.087 | [5] -0.023

CYFIP1 (UniProt Q7L576)
Chain of UniProt Q7L576 (Q7L576 whole entry, looked up): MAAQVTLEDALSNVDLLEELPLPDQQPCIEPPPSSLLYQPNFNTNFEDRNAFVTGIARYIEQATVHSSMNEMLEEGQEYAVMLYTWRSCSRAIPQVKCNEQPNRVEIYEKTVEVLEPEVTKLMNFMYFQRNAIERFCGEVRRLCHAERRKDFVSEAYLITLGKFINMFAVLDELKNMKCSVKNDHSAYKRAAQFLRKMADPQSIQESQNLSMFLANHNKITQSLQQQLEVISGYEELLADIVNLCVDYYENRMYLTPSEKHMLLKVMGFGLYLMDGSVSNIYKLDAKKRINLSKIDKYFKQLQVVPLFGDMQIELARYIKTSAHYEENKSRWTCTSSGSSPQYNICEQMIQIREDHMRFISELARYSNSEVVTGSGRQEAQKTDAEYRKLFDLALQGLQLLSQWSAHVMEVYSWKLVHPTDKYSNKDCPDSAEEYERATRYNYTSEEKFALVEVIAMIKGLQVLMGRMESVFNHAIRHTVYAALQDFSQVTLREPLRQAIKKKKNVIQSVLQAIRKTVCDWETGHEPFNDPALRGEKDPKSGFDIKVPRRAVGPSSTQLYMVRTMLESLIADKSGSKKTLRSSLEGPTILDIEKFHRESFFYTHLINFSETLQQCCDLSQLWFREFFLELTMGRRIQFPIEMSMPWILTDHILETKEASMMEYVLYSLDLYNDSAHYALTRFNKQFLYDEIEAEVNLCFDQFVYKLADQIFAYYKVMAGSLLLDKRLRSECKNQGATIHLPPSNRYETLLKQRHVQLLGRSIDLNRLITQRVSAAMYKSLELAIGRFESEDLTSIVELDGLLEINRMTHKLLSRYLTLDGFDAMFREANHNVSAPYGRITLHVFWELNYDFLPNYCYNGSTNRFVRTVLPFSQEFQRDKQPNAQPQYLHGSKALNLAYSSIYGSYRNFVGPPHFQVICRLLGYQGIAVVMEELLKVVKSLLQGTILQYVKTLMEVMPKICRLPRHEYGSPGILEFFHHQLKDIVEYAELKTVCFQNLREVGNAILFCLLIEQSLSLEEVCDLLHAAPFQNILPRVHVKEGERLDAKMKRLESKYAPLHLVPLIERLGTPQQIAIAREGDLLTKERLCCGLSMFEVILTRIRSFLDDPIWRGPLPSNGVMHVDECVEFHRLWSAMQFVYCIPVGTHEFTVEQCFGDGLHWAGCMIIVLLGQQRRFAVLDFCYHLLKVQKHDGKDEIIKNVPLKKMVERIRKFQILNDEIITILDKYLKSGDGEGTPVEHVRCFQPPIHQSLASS
inactive: [1] 0.009 | [2] 0.005 | [3] -0.009 | [4] -0.005 | [5] -0.029

EIF3J (UniProt O75822)
Chain of UniProt O75822 (O75822 whole entry, looked up): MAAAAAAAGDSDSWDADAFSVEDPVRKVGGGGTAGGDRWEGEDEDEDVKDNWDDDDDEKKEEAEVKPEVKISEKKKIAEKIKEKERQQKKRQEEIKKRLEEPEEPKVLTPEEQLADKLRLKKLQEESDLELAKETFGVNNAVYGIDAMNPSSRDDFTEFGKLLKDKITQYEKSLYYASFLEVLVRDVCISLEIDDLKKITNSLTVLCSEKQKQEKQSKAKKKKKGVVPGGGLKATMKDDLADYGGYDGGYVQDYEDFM
inactive: [1] -0.034 | [2] 0.025 | [3] -0.004 | [4] -0.041 | [5] -0.035

EGLN1 (UniProt Q9GZT9)
inactive: [1] 0.055 | [2] 0.06 | [3] 0.013 | [4] 0.008 | [5] 0.019

CTSV (UniProt O60911)
Chain of UniProt O60911 (O60911 whole entry, looked up): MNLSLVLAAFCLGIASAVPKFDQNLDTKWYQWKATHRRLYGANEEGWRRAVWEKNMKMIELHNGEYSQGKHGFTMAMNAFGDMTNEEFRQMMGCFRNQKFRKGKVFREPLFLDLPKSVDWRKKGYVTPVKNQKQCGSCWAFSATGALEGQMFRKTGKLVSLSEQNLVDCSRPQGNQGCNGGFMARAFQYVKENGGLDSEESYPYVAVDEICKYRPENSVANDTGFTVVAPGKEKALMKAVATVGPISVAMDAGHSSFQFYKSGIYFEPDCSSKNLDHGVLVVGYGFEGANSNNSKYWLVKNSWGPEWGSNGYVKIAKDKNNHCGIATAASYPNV
inactive: [1] -0.02 | [2] -0.087 | [3] 0.021 | [4] -0.065 | [5] 0.005

EXOC4 (UniProt Q96A65)
inactive: [1] -0.05 | [2] 0.052 | [3] 0.015 | [4] 0.081 | [5] -0.049

ERCC6 (UniProt Q03468)
inactive: [1] 0.013 | [2] -0.025 | [3] -0.018 | [4] -0.008 | [5] 0.151

DHRS7B (UniProt Q6IAN0)
Chain of UniProt Q6IAN0 (Q6IAN0 whole entry, looked up): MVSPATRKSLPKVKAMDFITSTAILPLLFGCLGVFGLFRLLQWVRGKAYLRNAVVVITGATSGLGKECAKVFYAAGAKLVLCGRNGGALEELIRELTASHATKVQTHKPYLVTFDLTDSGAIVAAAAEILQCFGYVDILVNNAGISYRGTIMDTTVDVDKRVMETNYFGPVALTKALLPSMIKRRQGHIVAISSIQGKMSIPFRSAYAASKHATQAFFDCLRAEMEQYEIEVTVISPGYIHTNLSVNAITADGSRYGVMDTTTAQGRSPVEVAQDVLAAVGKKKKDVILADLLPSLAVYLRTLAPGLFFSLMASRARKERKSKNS
inactive: [1] 0.054 | [2] 0.032 | [3] -0.001 | [4] -0.018 | [5] -0.013
